Measurements from PubChem BioAssay.
“And” between values parts separate entries of the source, which are not always exact repeats. Equal values may be shown once. Results filed as inconclusive are left out. The source holds several records for some structures; these can differ, active in one and inactive in another. The source made the active and inactive calls. Unless noted, how the calls were made is not given here.

Biological target: ATP-dependent translocase ABCB1 (Homo sapiens) (UniProt P08183)
Test: MDR1 (ABCB1) efflux transporter inhibition, cell-based (AID 377; in the data active means fluorescence slope change above about 50%)
Conditions: MDR1-expressing cells, fluorescent substrate accumulation slope; stronger effect = higher value; concentration not given here

Chain of ATP-dependent translocase ABCB1 (Homo sapiens) (P08183 whole entry, looked up): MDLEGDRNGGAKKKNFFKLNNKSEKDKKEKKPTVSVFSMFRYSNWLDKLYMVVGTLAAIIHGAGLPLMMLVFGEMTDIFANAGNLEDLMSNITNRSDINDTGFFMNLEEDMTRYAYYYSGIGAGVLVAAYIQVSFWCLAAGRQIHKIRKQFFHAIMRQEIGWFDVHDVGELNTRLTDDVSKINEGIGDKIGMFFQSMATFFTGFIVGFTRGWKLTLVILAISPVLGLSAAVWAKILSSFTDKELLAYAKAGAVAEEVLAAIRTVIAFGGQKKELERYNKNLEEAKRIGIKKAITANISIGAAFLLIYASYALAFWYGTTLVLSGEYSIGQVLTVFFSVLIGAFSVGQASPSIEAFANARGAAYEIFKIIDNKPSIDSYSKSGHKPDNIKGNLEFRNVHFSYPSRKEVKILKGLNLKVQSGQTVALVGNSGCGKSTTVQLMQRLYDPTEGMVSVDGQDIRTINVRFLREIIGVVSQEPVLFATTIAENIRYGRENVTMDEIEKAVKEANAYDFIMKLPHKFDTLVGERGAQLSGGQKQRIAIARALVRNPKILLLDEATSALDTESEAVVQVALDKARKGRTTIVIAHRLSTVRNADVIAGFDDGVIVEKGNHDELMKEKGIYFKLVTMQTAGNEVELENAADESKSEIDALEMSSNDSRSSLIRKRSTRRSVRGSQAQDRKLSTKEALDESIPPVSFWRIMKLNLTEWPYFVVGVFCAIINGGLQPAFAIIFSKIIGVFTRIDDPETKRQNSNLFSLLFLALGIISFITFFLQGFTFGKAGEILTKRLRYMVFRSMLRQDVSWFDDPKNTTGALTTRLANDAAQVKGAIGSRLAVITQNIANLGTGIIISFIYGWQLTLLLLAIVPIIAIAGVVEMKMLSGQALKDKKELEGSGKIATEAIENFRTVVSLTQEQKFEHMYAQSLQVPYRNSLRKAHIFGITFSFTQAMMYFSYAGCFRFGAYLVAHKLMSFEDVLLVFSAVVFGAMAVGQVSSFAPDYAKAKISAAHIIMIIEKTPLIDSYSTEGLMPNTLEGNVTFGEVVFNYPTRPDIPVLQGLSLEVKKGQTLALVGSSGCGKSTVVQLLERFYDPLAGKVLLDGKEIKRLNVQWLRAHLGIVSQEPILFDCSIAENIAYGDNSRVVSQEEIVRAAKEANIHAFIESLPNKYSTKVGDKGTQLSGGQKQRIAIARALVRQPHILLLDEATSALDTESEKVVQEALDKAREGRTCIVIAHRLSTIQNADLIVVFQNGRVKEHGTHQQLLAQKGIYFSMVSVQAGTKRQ

SMILES | fluorescence slope change
Cc1c2ccncc2c(C)c2c1[nH]c1ccccc12 | 77.1% (active)
COc1ccc(CC2c3cc(OC)c(OC)cc3CCN2C)cc1OC (stereo not drawn) | 206% (active)
CN1Cc2c(ccc3c2OCO3)[C@@H]2[C@H]1c1cc3c(cc1C[C@@H]2O)OCO3 | 54.5% (active)
COc1cc2c(cc1O)C[C@H]1c3c(cc(O)c(OC)c3-2)CCN1C | 14.6% (inactive)
C[C@H]1CC[C@]2(NC1)O[C@H]1C[C@H]3[C@@H]4CC[C@H]5C[C@@H](O)CC[C@]5(C)[C@H]4CC[C@]3(C)[C@H]1[C@@H]2C | 83.2% (active)

Tested on: not listed separately
Test: antimalarial activity against Dd2 strain (AID 2302;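 active means growth inhibition above 50% at the single 2 µM test dose, taken to imply half-maximal potency below 2 µM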;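 further: 0% = DMSO untreated growth and 100% = chloroquine plus artemisinin killed control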)
Conditions: P. falciparum Dd2 in RBCs, LDH growth readout, 72 h; at 2 µM; stronger effect = higher value

SMILES | growth inhibition
Cc1c2ccncc2c(C)c2c1[nH]c1ccccc12 | 97% (active)
C=CC12CCN(CC1)C(C(O)c1ccnc3ccc(OC)cc13)C2 (stereo not drawn) | 72% (active)
O=C(C=Cc1ccc(-c2ccccc2)cc1)NC1CCC(CN2CCC(c3c[nH]c4ccccc34)CC2)CC1 (stereo not drawn) | 85% (active) and 98% (active)
COC(=O)/C=C/C(=O)N[C@@H]1CC[C@@]2(O)[C@H]3Cc4ccc(O)c5c4[C@@]2(CCN3CC2CC2)[C@H]1O5 | 66% (active)
COC(=O)c1ccc(CC(C)NCC(O)c2cccc(C(F)(F)F)c2)cc1F (stereo not drawn) | 47% (inactive)
Cc1[nH]c2cc(Cl)ccc2c1C1=CCN(CCCCC2(C)C(=O)Nc3c(F)cccc32)CC1 (stereo not drawn) | 74% (active)
Cc1c(C)c2c(c(C)c1O)CC[C@](C)(C(=O)N1CCC(CN3CCC(c4c[nH]c5ccccc45)CC3)CC1)O2 | 98% (active)

Tested on: not listed separately
Test: HepG2 cytotoxicity, primary screen, cytotoxicity control for P. falciparum antimalarial project, cell-based, ATP luminescence (AID 2303;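 active means inhibition above 50%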;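 further: 0% = DMSO wells and 100% = digitonin-killed cells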)
Conditions: HepG2 viability, 24-48 h, at 10 µM, stronger effect = higher value

SMILES | inhibition
Cc1c2ccncc2c(C)c2c1[nH]c1ccccc12 | 38% (inactive)
C=CC12CCN(CC1)C(C(O)c1ccnc3ccc(OC)cc13)C2 (stereo not drawn) | -6% (inactive)
O=C(C=Cc1ccc(-c2ccccc2)cc1)NC1CCC(CN2CCC(c3c[nH]c4ccccc34)CC2)CC1 (stereo not drawn) | 43% (inactive) and 97% (active)
COC(=O)/C=C/C(=O)N[C@@H]1CC[C@@]2(O)[C@H]3Cc4ccc(O)c5c4[C@@]2(CCN3CC2CC2)[C@H]1O5 | 9% (inactive)
COC(=O)c1ccc(CC(C)NCC(O)c2cccc(C(F)(F)F)c2)cc1F (stereo not drawn) | 1% (inactive)
Cc1[nH]c2cc(Cl)ccc2c1C1=CCN(CCCCC2(C)C(=O)Nc3c(F)cccc32)CC1 (stereo not drawn) | 14% (inactive)
Cc1c(C)c2c(c(C)c1O)CC[C@](C)(C(=O)N1CCC(CN3CCC(c4c[nH]c5ccccc45)CC3)CC1)O2 | 29% (inactive)

Biological target: L-lactate dehydrogenase (Plasmodium falciparum (isolate CDC / Honduras)) (UniProt Q27743)
Test: PfLDH activity inhibition – cell lysate, 3D7 strain, counter-screen for P. falciparum growth inhibition project (AID 2304);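 further: 0% = vehicle and 100% = reference inhibitor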
Conditions: P. falciparum 3D7 crude extract, LDH APAD/NBT absorbance; at 2 µM; stronger effect = higher value

Chain of L-lactate dehydrogenase (Plasmodium falciparum (isolate CDC / Honduras)) (Q27743 whole entry, looked up): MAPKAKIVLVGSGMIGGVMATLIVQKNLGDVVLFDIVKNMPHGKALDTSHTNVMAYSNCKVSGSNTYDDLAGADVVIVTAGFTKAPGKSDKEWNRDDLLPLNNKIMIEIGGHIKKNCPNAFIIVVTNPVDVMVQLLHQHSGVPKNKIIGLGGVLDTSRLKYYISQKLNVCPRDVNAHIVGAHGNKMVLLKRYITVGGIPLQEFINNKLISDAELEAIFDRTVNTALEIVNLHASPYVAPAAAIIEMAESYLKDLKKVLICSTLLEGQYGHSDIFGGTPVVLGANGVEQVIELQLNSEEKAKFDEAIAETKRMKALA

SMILES | inhibition
Cc1c2ccncc2c(C)c2c1[nH]c1ccccc12 | 2% (inactive)
C=CC12CCN(CC1)C(C(O)c1ccnc3ccc(OC)cc13)C2 (stereo not drawn) | -9% (inactive)
O=C(C=Cc1ccc(-c2ccccc2)cc1)NC1CCC(CN2CCC(c3c[nH]c4ccccc34)CC2)CC1 (stereo not drawn) | -7% (inactive)
COC(=O)/C=C/C(=O)N[C@@H]1CC[C@@]2(O)[C@H]3Cc4ccc(O)c5c4[C@@]2(CCN3CC2CC2)[C@H]1O5 | -2% (inactive)
COC(=O)c1ccc(CC(C)NCC(O)c2cccc(C(F)(F)F)c2)cc1F (stereo not drawn) | 7% (inactive)
Cc1[nH]c2cc(Cl)ccc2c1C1=CCN(CCCCC2(C)C(=O)Nc3c(F)cccc32)CC1 (stereo not drawn) | 3% (inactive)
Cc1c(C)c2c(c(C)c1O)CC[C@](C)(C(=O)N1CCC(CN3CCC(c4c[nH]c5ccccc45)CC3)CC1)O2 | 2% (inactive)

Tested on: not listed separately
Test: inhibition of 3D7 malaria parasite growth – strain 3D7 (AID 2306);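 further: 0% = DMSO wells and 100% = chloroquine plus artemisinin control wells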
Conditions: P. falciparum 3D7 erythrocytic growth, LDH absorbance, 72 h; at 2 µM; stronger effect = higher value

SMILES | growth inhibition
Cc1c2ccncc2c(C)c2c1[nH]c1ccccc12 | 95% (active)
O=C(C=Cc1ccc(-c2ccccc2)cc1)NC1CCC(CN2CCC(c3c[nH]c4ccccc34)CC2)CC1 (stereo not drawn) | 101% (active)
COC(=O)/C=C/C(=O)N[C@@H]1CC[C@@]2(O)[C@H]3Cc4ccc(O)c5c4[C@@]2(CCN3CC2CC2)[C@H]1O5 | 95% (active)
COC(=O)c1ccc(CC(C)NCC(O)c2cccc(C(F)(F)F)c2)cc1F (stereo not drawn) | 82% (active)
Cc1[nH]c2cc(Cl)ccc2c1C1=CCN(CCCCC2(C)C(=O)Nc3c(F)cccc32)CC1 (stereo not drawn) | 90% (active)
Cc1c(C)c2c(c(C)c1O)CC[C@](C)(C(=O)N1CCC(CN3CCC(c4c[nH]c5ccccc45)CC3)CC1)O2 | 101% (active)

Tested on: not listed separately
Test: hESC survival regulators, cell-based (AID 493140);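 further: cells exposed to compounds for four days before counting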
Conditions: human embryonic stem cell survival screen; stronger effect = higher value

SMILES | survival
Cc1c2ccncc2c(C)c2c1[nH]c1ccccc12 | 10.4 (inactive)
CC(N)C(O)c1ccc(O)c(O)c1 (stereo not drawn) | 3.67 (inactive)
COc1ccc(CC2c3cc(OC)c(OC)cc3CCN2C)cc1OC (stereo not drawn) | 6.67 (inactive)
CN1Cc2c(ccc3c2OCO3)[C@@H]2[C@H]1c1cc3c(cc1C[C@@H]2O)OCO3 | 0.417 (inactive)

Tested on: not listed separately
Test: liver-stage malaria parasite growth inhibition, primary screen, cell-based, HepG2, luciferase luminescence, HepG2 viability (AID 624349; in the data active means parasite load remaining mostly below about 12%, no sharp cut-off; inactive means mostly above about 10%;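 further: 100% = mean of DMSO negative control wells on the same plate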)
Conditions: P. berghei liver stage in HepG2, luciferase luminescence, concentration not given here; parasite load remaining: stronger effect = lower value; viability: measured here: HepG2 viability without parasites

SMILES | viability | parasite load remaining
Cc1c2ccncc2c(C)c2c1[nH]c1ccccc12 | 85.3% and 75.8% | 62% (inactive) and 52.8% (inactive)
COc1ccc(CC2c3cc(OC)c(OC)cc3CCN2C)cc1OC (stereo not drawn) | 98.7% and 71.4% | 122% (inactive) and 66.2% (inactive)
CN1Cc2c(ccc3c2OCO3)[C@@H]2[C@H]1c1cc3c(cc1C[C@@H]2O)OCO3 | 77.6% | 92.6% (inactive)
C[C@@H]1CC[C@@]2(NC1)O[C@H]1C[C@H]3[C@@H]4CC=C5C[C@@H](O)CC[C@]5(C)[C@H]4CC[C@]3(C)[C@H]1[C@@H]2C | 95.9% | 86.7% (inactive)
COc1cc2c(cc1O)C[C@H]1c3c(cc(O)c(OC)c3-2)CCN1C | 118% | 91.1% (inactive)
C[C@H]1CC[C@]2(NC1)O[C@H]1C[C@H]3[C@@H]4CC[C@H]5C[C@@H](O)CC[C@]5(C)[C@H]4CC[C@]3(C)[C@H]1[C@@H]2C | 101% | 75.2% (inactive)
